Experimental data: ChEMBL document CHEMBL5308504, “Tm Shift (DSF) assay results for EUbOPEN Chemogenomics Library” (2023)

What was measured:
[1] = target: Bromodomain-containing protein 4 (Homo sapiens) (UniProt O60885); settings: Compound concentration 20.0 uM, Protein concentration 2.0 uM, Result type QC Liability
[2] = target: T1, Transcription intermediary factor 1-alpha (Homo sapiens) (UniProt O15164); settings: Compound concentration 20.0 uM, Protein concentration 2.0 uM, Result type QC Liability
T1 sequence (whole entry): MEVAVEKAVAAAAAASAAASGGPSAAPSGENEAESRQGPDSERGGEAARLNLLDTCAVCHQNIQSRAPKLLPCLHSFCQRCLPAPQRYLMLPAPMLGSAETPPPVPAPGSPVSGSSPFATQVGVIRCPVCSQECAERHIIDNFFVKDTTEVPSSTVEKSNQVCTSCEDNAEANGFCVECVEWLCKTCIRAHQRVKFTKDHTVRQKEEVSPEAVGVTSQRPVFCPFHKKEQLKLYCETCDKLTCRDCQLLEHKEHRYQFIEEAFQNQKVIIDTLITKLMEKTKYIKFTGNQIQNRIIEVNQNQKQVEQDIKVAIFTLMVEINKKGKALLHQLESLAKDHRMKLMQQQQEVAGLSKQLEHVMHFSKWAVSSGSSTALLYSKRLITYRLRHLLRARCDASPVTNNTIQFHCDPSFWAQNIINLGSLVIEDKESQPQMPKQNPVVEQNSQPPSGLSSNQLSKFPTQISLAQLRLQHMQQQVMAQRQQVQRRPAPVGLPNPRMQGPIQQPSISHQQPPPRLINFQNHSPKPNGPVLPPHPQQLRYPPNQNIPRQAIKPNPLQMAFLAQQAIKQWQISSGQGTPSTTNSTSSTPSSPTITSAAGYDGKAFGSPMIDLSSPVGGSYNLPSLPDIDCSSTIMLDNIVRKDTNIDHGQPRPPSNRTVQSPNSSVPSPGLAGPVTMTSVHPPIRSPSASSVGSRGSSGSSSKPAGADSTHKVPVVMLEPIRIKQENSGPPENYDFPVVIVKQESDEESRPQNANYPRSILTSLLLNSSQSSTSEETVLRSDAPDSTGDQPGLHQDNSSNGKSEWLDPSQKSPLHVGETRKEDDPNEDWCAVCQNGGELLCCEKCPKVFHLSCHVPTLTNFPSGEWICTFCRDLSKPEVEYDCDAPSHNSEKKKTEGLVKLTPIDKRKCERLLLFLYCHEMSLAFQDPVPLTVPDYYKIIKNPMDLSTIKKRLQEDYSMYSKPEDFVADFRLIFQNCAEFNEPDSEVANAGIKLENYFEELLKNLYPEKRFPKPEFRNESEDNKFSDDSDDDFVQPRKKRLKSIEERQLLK

SMILES: CC(C)c1nc2c(c3c1[C@@H](c1ccc(C(F)(F)F)cc1)OC31CCOCC1)[C@@H](O)CC(C)(C)C2
- ΔTm [1]: -1.67 °C
- ΔTm [2]: 0.17 °C

SMILES: O=C(O)c1cccc(C2=C(c3cc(Cl)ccc3OCc3ccc(F)cc3F)CCC2)n1
- ΔTm [1]: -0.65 °C
- ΔTm [2]: -2.91 °C

SMILES: CCS(=O)(=O)Nc1cccc(Oc2cncc(Nc3ccc(I)cc3F)c2C(N)=O)c1
- ΔTm [1]: -0.22 °C
- ΔTm [2]: 1.47 °C

SMILES: CCCCc1c(-c2ccccc2)nc(N)nc1-c1ccc(OCc2ccccc2)c(F)c1F
- ΔTm [1]: -11.4 °C
- ΔTm [2]: -1.94 °C

SMILES: CC(=O)c1ccc2c(c1)/C(=C(/NC1CCN(C)CC1)c1ccc3c(c1)OCO3)C(=O)N2
- ΔTm [1]: -0.52 °C
- ΔTm [2]: 0.21 °C

SMILES: CC1CCN(C(=O)[C@@H](CCn2cccc2C#N)NS(=O)(=O)c2cccc3[nH]ccc23)CC1
- ΔTm [1]: -1.03 °C
- ΔTm [2]: 0.52 °C

SMILES: N=C(N)NCCC[C@H](NC(=O)CC1(CC(=O)N2CCN(C(c3ccccc3)c3ccccc3)CC2)CCCC1)C(=O)NCc1ccccc1
- ΔTm [1]: -0.62 °C
- ΔTm [2]: -1.18 °C

SMILES: COc1ccc(-c2cc3c(C)nc(N)nc3n([C@H]3CC[C@H](OCCO)CC3)c2=O)cn1
- ΔTm [1]: -0.11 °C
- ΔTm [2]: -2.05 °C

SMILES: O=C(O)CCn1c2c(c3ccccc31)C[C@H](NS(=O)(=O)c1ccc(F)cc1)CC2
- ΔTm [1]: -1.19 °C
- ΔTm [2]: -1.73 °C

SMILES: O=C(O)C[C@H]1CCn2c1c(Sc1ccc(Cl)cc1)c1ccc(F)cc12
- ΔTm [1]: 0 °C
- ΔTm [2]: -1.67 °C

SMILES: Cc1c(NC(=O)c2ccc(C(C)(C)C)cc2)cccc1-c1cn(C)c(=O)c(Nc2ccc(C(=O)N3CCOCC3)cc2)n1
- ΔTm [1]: -9.46 °C
- ΔTm [2]: 0.14 °C

SMILES: COC(=O)c1sccc1S(=O)(=O)Nc1ccc(Nc2ccccc2)cc1OC
- ΔTm [1]: -3.85 °C
- ΔTm [2]: 0.59 °C
